Test results taken from PubChem BioAssay AID430 (Sanford-Burnham Center for Chemical Genomics, 2006).
The whole screen tested about 63,000 compounds, of which about 1,100 (1.7%) were called active. No stated cut-off is given here; in the data, active means cytotoxicity above about 50%; inactive means the rest. This excerpt belongs to a sample that is enriched for actives. Measured potencies and affinities stand elsewhere.

Experiment: HPDE-C7 pancreatic duct cell viability loss – fluorescence, HTS (AID 430);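 further: cells exposed to compound for 48 hours before viability readout; 0% = vehicle and 100% = reference cytotoxic drug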
Conditions: HPDE-C7 pancreatic duct cells viability, at 10 µM, hits give high values

Row | Compound | cytotoxicity
1 | CCCc1cc(C(=O)Cc2ccc(C(=O)OCC)o2)c(O)cc1O | 24% (inactive)
2 | N#Cc1c(N2CCCC2)nc(N)c2c(N)nc(N3CCCC3)cc12 | 1.9% (inactive)
3 | Cc1cc2cc(CCNC(=O)CC(C)C)c(=O)[nH]c2cc1C | 3.7% (inactive)
4 | Cc1ccccc1Cc1c(C)nc2c(C(=O)N3CCN(Cc4ccc5c(c4)OCO5)CC3)cnn2c1C | -6.7% (inactive)
5 | Cc1cc(-c2ccccc2C(=O)O)on1 | -13.2% (inactive)
6 | CCOc1ccccc1C1CC(=O)Nc2cc3c(cc21)OCO3 (configuration not stated) | 59.7% (active)
7 | CCOc1ccc(-c2nnc3ccc(SCC(=O)N4CCN(c5ccccc5)CC4)nn23)cc1 | 56.6% (active)
8 | CCN=C1SC(CC(=O)Nc2ccc(C(F)(F)F)cc2)C(=O)N1CC (configuration not stated) | -10.9% (inactive)
9 | COc1ccc(N2CC(C(=O)NCCCN3CCOCC3)CC2=O)cc1 (configuration not stated) | 3.4% (inactive)
10 | COc1ccc(NC(=O)CSc2nc3c(c(=O)n2-c2ccc(F)cc2)SCC3)cc1 | 14.2% (inactive)
11 | Cc1cc2c(c(=O)n1CCN(C)C)C(c1ccncc1)C(C#N)=C(N)O2 (configuration not stated) | 13.1% (inactive)
12 | COc1ccc(-c2nc(CS(=O)CC(=O)NCc3ccco3)c(C)o2)cc1OC (configuration not stated) | 2.9% (inactive)
13 | Cc1nc2oc3c(NCC4CCCO4)ncnc3c2c2c1COC(C)(C)C2 (configuration not stated) | -3.9% (inactive)
14 | COc1cccc(CNc2nc3ccccc3n2CCN2CCCCC2)c1 | 11.1% (inactive)
15 | Cc1ccc(/C(O)=C2/C(=O)C(=O)N(Cc3cccnc3)C2c2ccccn2)cc1 (configuration not stated) | 10.4% (inactive)
16 | COC(=O)c1ccc(Oc2cc(C)nc(SC)n2)cc1 | 50.6% (active)
17 | CC(=O)Nc1ccc(C)cc1NC(C)=O | -3.9% (inactive)
18 | O=C(O)C1C2C=CC3(CN(Cc4ccccn4)C(=O)C13)O2 (configuration not stated) | 63.6% (active)
19 | O=C(O)c1ccc(OCc2occc2C(=O)O)cc1 | -2.7% (inactive)
20 | O=C(O)c1ccc(NC(=O)C2CC=CCC2C(=O)O)cc1 (configuration not stated) | -3.4% (inactive)
21 | O=S1(=O)N=C(Nc2nc3c(s2)CCCC3)c2ccccc21 | -10% (inactive)
22 | CCc1nc(OCCN(C)C)c2oc3ccccc3c2n1 | -12.4% (inactive)
23 | CC(=O)Nc1nc2c(F)cccc2s1 | 9.8% (inactive)
24 | COc1ccc(-n2nc(C(=O)NCc3ccco3)c3c4ccccc4n(C)c3c2=O)cc1Cl | 2.9% (inactive)
25 | COc1ccc2nc(NCc3ccccc3)[nH]c2c1 | 39.1% (inactive)

Row | Compound | cytotoxicity
26 | Cc1ccc(S(=O)(=O)NC2OC(=O)C(Cl)=C2Cl)cc1 (configuration not stated) | 11.4% (inactive)
27 | COc1ccc(NC(=O)c2cccc(-n3cnnn3)c2)cc1 | -1.7% (inactive)
28 | CC(C)=CC(=O)Nc1ccccc1C(N)=O | 3.7% (inactive)
29 | O=C(CC(SCCO)c1ccc(F)cc1)c1ccco1 (configuration not stated) | 3.7% (inactive)
30 | NC1=NC2(CCN(Cc3ccccc3)CC2)n2c(nc3ccccc32)N1 | 0.8% (inactive)
31 | CCC(=O)N1CCc2cc(Br)cc(S(=O)(=O)N3CCCCCC3)c21 | -12.2% (inactive)
32 | CCOc1ccc(N2CC(C(=O)NCCc3ccc(OC)c(OC)c3)CC2=O)cc1 (configuration not stated) | 5.7% (inactive)
33 | COC(=O)c1ccc2c(=O)n(CCC3=CCCCC3)c(SCC(=O)N3CCCC3)nc2c1 | -13.9% (inactive)
34 | CCCn1c(SCC(=O)Nc2ccc3c(c2)OCO3)nc2c1c(=O)n(C)c(=O)n2C | -4.6% (inactive)
35 | Cc1cccc2cc(CN(Cc3ccc(F)cc3)C(=O)N(C)C)c3nnnn3c12 | 5.9% (inactive)
36 | Cc1nc(CNS(=O)(=O)c2ccc3c(c2)OCCO3)cs1 | -11.4% (inactive)
37 | COc1ccc2[nH]c(=O)c(CN(Cc3ccco3)C(=O)c3ccccc3)cc2c1 | -8.8% (inactive)
38 | CC1CCCCC1NC(=O)C1CCN(S(=O)(=O)c2ccc3c(c2)CCC(=O)N3)CC1 (configuration not stated) | -18.5% (inactive)
39 | COc1ccc2[nH]c(=O)c(CN(C3CCCCC3)C(c3nnnn3Cc3ccco3)C(C)C)cc2c1 (configuration not stated) | 21.5% (inactive)
40 | c1ccc(-c2cn3nc(-c4ccccc4)sc3n2)cc1 | -10.8% (inactive)
41 | COc1ccc(C(OC(=O)c2c(C)noc2C)C(=O)NC2CCCC2)cc1 (configuration not stated) | 1.7% (inactive)
42 | CCn1c(=O)cc(C(=O)OC)sc1=Nc1ccc(F)c(F)c1 | 17.4% (inactive)
43 | Cc1ccc(OCCn2nc3ccccc3n2)c(C)c1 | -1.3% (inactive)
44 | CCn1c(COc2ccc3c(c2)OCO3)nnc1SCC(=O)c1ccccc1 | -1.4% (inactive)
45 | CCOc1ccc2nc(NCCO)[nH]c2c1 | -2.1% (inactive)
46 | COc1ccc(CN(C)C2CCCCC2)cc1 | 12.6% (inactive)
47 | CCCC(=O)Nc1cc(OC)c(OC)cc1C(=O)O | 6.8% (inactive)
48 | Cc1nc2sc3c(c2c2nnc(SCC(=O)NCc4ccco4)n12)CCCC3 | -3.2% (inactive)
49 | CC(C)Oc1ccccc1C1CC(=O)Nc2cc3c(cc21)OCCO3 (configuration not stated) | 56.4% (active)
50 | CCOC(=O)c1c(CN2CCN(C)CC2)n(C)c2cc(Br)c(OC)cc12 | -10.2% (inactive)

Row | Compound | cytotoxicity
51 | Cc1csc(NC(=O)C(Cc2ccccc2)n2cccc2)n1 (configuration not stated) | 14.2% (inactive)
52 | Cc1cc2nc(NC3=NCN(Cc4ccc5c(c4)OCO5)CN3)nc(C)c2cc1C | 93.4% (active)
53 | CCOc1ccccc1C(=O)N1CCN(c2cccc(Cl)c2)CC1 | 62.2% (active)
54 | CCN1CCN(CCCNC(=O)c2cc3sccc3n2CC)CC1 | 3.8% (inactive)
55 | C=CCOC(=O)C1=C(C)NC(SCC(=O)Nc2ccc(C)c(Cl)c2)=C(C#N)C1c1ccco1 (configuration not stated) | 0.2% (inactive)
56 | CCOC(=O)C1=C(CSc2nc3c(cc2C#N)CCC3)OC(N)=C(C#N)C1c1ccccc1 (configuration not stated) | 101% (active)
57 | COc1ccc(N(CC(=O)N2CCc3ccccc3C2)S(=O)(=O)c2c(C)[nH]c(=O)[nH]c2=O)cc1 | -21.6% (inactive)
58 | c1ccc2[nH]c(CSc3nnc(-c4ccncc4)o3)nc2c1 | 3.2% (inactive)
59 | O=C(CSc1n[nH]c(-c2ccccc2O)n1)N1CCCc2ccccc21 | 2.3% (inactive)
60 | Cc1cc(C)nc(NS(=O)(=O)c2ccc(NC(=O)CCCN3C(=O)c4ccccc4C3=O)cc2)n1 | 1.9% (inactive)
61 | Cn1nccc1C(=O)NCCN1C(=O)OC(C)(C)C1(C)O (configuration not stated) | -1.1% (inactive)
62 | O=C(c1cc(-c2cccs2)on1)N1CCN(c2ccccc2)CC1 | 51.3% (active)
63 | Cc1csc2ncc(C(=O)Nc3ccc4c(c3)OCCO4)c(=O)n12 | -20.4% (inactive)
64 | C=CCNC(=O)C1CC(c2cccc(OC)c2)=NO1 (configuration not stated) | -8.4% (inactive)
65 | CCOc1ccc(CCNC(=O)Cn2c(-c3nonc3N)nc3ccccc32)cc1OCC | -22.9% (inactive)
66 | COc1ccc(-c2noc(C3CCCN(C(=O)c4cccs4)C3)n2)cc1 (configuration not stated) | -9% (inactive)
67 | COc1ccc(C2C3=C(CC(c4ccco4)CC3=O)Nc3ccccc3N2C(C)=O)cc1 (configuration not stated) | -12.7% (inactive)
68 | Cc1ccc2cc(CN(Cc3cccs3)C(=O)c3ccco3)c3nnnn3c2c1C | 22.1% (inactive)
69 | Fc1ccc(-c2cc3nc(-c4ccccc4)cc(N4CCOCC4)n3n2)cc1 | -7% (inactive)
70 | C=C(C)COc1ccc(-c2ncncc2Oc2ccc(OC)cc2)c(O)c1 | 1.9% (inactive)
71 | O=C(CCCn1c(=S)[nH]c2ccccc2c1=O)N1CCOCC1 | -24.3% (inactive)
72 | O=C(Nc1ccc(C(F)(F)F)cc1Cl)c1ccc(Cn2cc(Br)cn2)o1 | 63.2% (active)
73 | Cc1ccc2ncccc2c1NS(=O)(=O)c1ccccc1 | -17.3% (inactive)
74 | Fc1ccc(OCc2nc(-c3ccc(Br)o3)no2)c(F)c1 | 6.5% (inactive)
75 | O=C(O)c1cccc(CN2C(=O)SC(Nc3ccccc3)C2=O)c1 (configuration not stated) | -3.2% (inactive)

Row | Compound | cytotoxicity
76 | COc1ccc(C2c3c(-c4ccccc4O)n[nH]c3C(=O)N2CCc2ccc(OC)c(OC)c2)cc1 (configuration not stated) | 36.9% (inactive)
77 | COc1nc(Oc2ccc(C(=O)OCC(N)=O)cc2)nc(N(C)C)n1 | 3.8% (inactive)
78 | O=C(O)c1ccc2c3c(ncnc13)-c1ccccc1C2=O | 75.6% (active)
79 | CC(C)C(OC(=O)c1cc2sccc2n1C)C(=O)NCC1CCCO1 (configuration not stated) | -19.4% (inactive)
80 | CCOCCOC(=O)c1[nH]c2c(c1C)C(=O)CC(c1ccc(N(C)C)cc1)C2 (configuration not stated) | -3.3% (inactive)
81 | Cc1ccc(OCc2nc(-c3ccccn3)no2)c(Br)c1 | 12.5% (inactive)
82 | CCC(C(=O)c1ccc(O)cc1)c1ccccc1 (configuration not stated) | 9.4% (inactive)
83 | O=C(CN1CCC(NC(=O)c2ccc(F)cc2)CC1)NCc1ccccc1F | -5.6% (inactive)
84 | Cc1nnc(NC(=O)c2cccc(F)c2)s1 | -2.4% (inactive)
85 | COc1ccc2[nH]c(=O)c(CN(C(=O)c3ccccn3)C3CCCCC3)cc2c1 | -30.2% (inactive)
86 | c1coc(CNc2nc3sc4c(c3c3ncnn23)CCCC4)c1 | -5.5% (inactive)
87 | CCc1[nH]nc2c1C(c1cccc(OC(=O)N3CCOCC3)c1)C(C#N)=C(N)O2 (configuration not stated) | -34.3% (inactive)
88 | O=C(Nc1c2c(nn1-c1ccc(F)cc1)CSC2)c1ccc(S(=O)(=O)N2CCOCC2)cc1 | -9.4% (inactive)
89 | O=S(=O)(NCCc1ccccn1)c1cccs1 | -28.8% (inactive)
90 | CCc1nc2ccccc2c(NC(=O)CN2CCC(C)CC2)c1C | 8.8% (inactive)
91 | Cc1ccc(C2C(C#N)=C(N)Oc3nc(-c4ccccc4)[nH]c32)o1 (configuration not stated) | -2.4% (inactive)
92 | CCSc1nnc(NC(=O)C(Cc2ccccc2)n2cccc2)s1 (configuration not stated) | -8.7% (inactive)
93 | COc1ccccc1NC(=O)CSc1nnnn1-c1ccc2c(c1)OCO2 | -9.1% (inactive)
94 | COc1cc([C@@H]2c3cc4c(cc3[C@H](O)[C@H]3COC(=O)[C@H]23)OCO4)cc(OC)c1OC | 67.2% (active)
95 | CC1CC(=O)N(CC(=O)N2CCCC2)c2ccccc2S1 (configuration not stated) | -19.6% (inactive)
96 | COc1cccc(-c2nc(NC(C)C)c3ccccc3n2)c1O | 23.8% (inactive)
97 | CCOC(=O)Cn1nnnc1C(CC)N(Cc1cccs1)Cc1cc2cc(C)ccc2[nH]c1=O (configuration not stated) | 7.5% (inactive)
